In all, about 68,000 sequences were measured (“fluorescence intensity (a.u.)”: median about 9,100, highest 2% from about 16,000 on). Only a selection was taken, and the highest values are over-represented in it overall.

Sequence of OsWRKY34 (Q0JBA9 entry or part of it): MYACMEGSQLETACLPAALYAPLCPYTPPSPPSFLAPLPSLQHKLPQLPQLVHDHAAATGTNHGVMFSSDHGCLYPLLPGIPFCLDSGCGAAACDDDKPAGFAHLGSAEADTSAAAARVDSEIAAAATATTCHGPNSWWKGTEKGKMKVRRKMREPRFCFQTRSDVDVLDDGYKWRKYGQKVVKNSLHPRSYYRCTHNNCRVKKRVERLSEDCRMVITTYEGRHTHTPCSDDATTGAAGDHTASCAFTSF

For the experiment, the target named is OsWRKY34 (Oryza sativa, UniProt Q0JBA9 1-250). In words: protein-binding microarray (RPBM); PBS, 2% BSA, 51.3 ng/ul salmon testes DNA, 50 uM zinc acetate, 200 nM TF, 25 C, 1 h; high values mean tight binding. To be noted: protein: recombinant; tags: N-terminal polyhistidine and DsRed monomer fusion (pET32a); label: CyDye5-dUTP incorporated in the synthesized complementary strand; 3' TTTTT single-stranded linker to array surface; dsDNA, one strand shown. In outline:
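The binding signal is fluorescence intensity per array feature (arbitrary units). Readings came from an Axon 4000B scanner after a washed, 2% BSA-blocked, double-stranded custom Agilent array had been incubated for 1 h at 25 °C with 200 nM protein and 50 µM zinc acetate. The protein was a Ni–NTA-purified transcription factor fused N-terminally to polyhistidine and DsRed, expressed in E. coli BL21-CodonPlus.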
On to “CATCTGATCGGCATCGGCATCGTCCTCGTCCTCGGCATCACGGAGTCACCTAGTGCAG”, for which the binding signal is 9990 fluorescence intensity (a.u.).

Regarding “AGATGTTTTGACTTTAGTCAAAGTCAAACTGCTTTAAGTTCGGAGTCACCTAGTGCAG”, the binding signal is 11800 fluorescence intensity (a.u.).

As to “GTCCGCATCGAGCCGCAGATCTTTCTCACCGCCACCGATGCGGAGTCACCTAGTGCAG”, the binding signal is 8140 fluorescence intensity (a.u.).

Take “GAAAGTGGGAGAGAGAATAGGTTGGGGTGGTTGGTTTGGGCGGAGTCACCTAGTGCAG”: the binding signal was 14700 fluorescence intensity (a.u.).

For “CTTCGTGTTCGTCGTGGTCTCTTGTTTCTTCTTCTTCTTCCGGAGTCACCTAGTGCAG”, the binding signal is 22000 fluorescence intensity (a.u.).

Take “CTCATCATCCCGTCCAAAATCAGCTGCCCGCGCCGACGACCGGAGTCACCTAGTGCAG”: the binding signal was 8700 fluorescence intensity (a.u.).

In the case of “CTGGTTACTTTCTCATTTCTTCCTCGCTCGCGCGCTCTCTCGGAGTCACCTAGTGCAG”, the binding signal was 10800 fluorescence intensity (a.u.).

“TGAATGCACCATGTCTTTTGCTCCGTCCGTCATAAAAAAACGGAGTCACCTAGTGCAG”: the binding signal is 8950 fluorescence intensity (a.u.).

Regarding “GGTGGTGCGCGAGCGTCGGCGGTCGGCGGGAGGGCGGGAGCGGAGTCACCTAGTGCAG”, the binding signal is 9180 fluorescence intensity (a.u.).

For “CCTCACGCAATTCCACAACTGCTGCTCCCACCCTCATCAGCGGAGTCACCTAGTGCAG”, the binding signal is 9580 fluorescence intensity (a.u.).

Regarding “TTATTATGGTTATATTGTACTAATTCATTGTCCAGGTTTTCGGAGTCACCTAGTGCAG”, the binding signal is 8430 fluorescence intensity (a.u.).

Consider “GGAGAGGGAGCGGGAGAGGGAGGATTGGAGGATGTGGGGACGGAGTCACCTAGTGCAG”, for which the binding signal was 8940 fluorescence intensity (a.u.).

For “AATTTGGTGGGGTCGGGGTGGGTGCTTTAACTGGGGAGATCGGAGTCACCTAGTGCAG”, the binding signal was 24500 fluorescence intensity (a.u.).

Consider “CTCTTATAACCACTTCTTTTTAAATCATTTGTTTATATGTCGGAGTCACCTAGTGCAG”, for which the binding signal is 10200 fluorescence intensity (a.u.).

With “CCTTCTTTCCCTTTTCCCATCTGGCAAGATTTTTCTTATTCGGAGTCACCTAGTGCAG”, the binding signal is 9610 fluorescence intensity (a.u.).

“ATACCGTGATTGGGATTACCTGTGACCTTGCCTATTTGACCGGAGTCACCTAGTGCAG”: the binding signal was 9120 fluorescence intensity (a.u.).

As for “GGCGCCGCCGTCGTCCTGCTGCTTCCGCCGCCGCGTCTTCCGGAGTCACCTAGTGCAG”, the binding signal is 11000 fluorescence intensity (a.u.).

For “ACCCACCACATCGACGCGACCACACTCCACACAAGCCATGCGGAGTCACCTAGTGCAG”, the binding signal was 10100 fluorescence intensity (a.u.).

For “GAGGGGAGGGGTTTGGTTTGCTTGGACACTTTGGTTTGGTCGGAGTCACCTAGTGCAG”, the binding signal was 20100 fluorescence intensity (a.u.).

As for “TTGTTGGCAAGTTTCTTCCCTTGTCTCTCTCTTGTGAGACCGGAGTCACCTAGTGCAG”, the binding signal was 8700 fluorescence intensity (a.u.).

Take “CCAGCTGTGTGTGTGCACGCGGTTTTCCAATCGATTCTTCCGGAGTCACCTAGTGCAG”: the binding signal is 9270 fluorescence intensity (a.u.).

With “AATTTTGACTTTTTCTTGACTAATTAGGCCATCCGATGGGCGGAGTCACCTAGTGCAG”, the binding signal is 17800 fluorescence intensity (a.u.).

Consider “GGGTTTTGGAGTGGTGGTGGTGGAGGATTGGAGTTGGGGTCGGAGTCACCTAGTGCAG”, for which the binding signal was 11600 fluorescence intensity (a.u.).

As for “CCTGCCCGGTGTGCTGTGACTTGCCGTTATCGTCACCGTTCGGAGTCACCTAGTGCAG”, the binding signal is 10200 fluorescence intensity (a.u.).

Turning to “TGACGCCGTTGACTTTTTATCTAATGTTTGACTATTCGTCCGGAGTCACCTAGTGCAG”, the binding signal was 43500 fluorescence intensity (a.u.).

For the sequence “TTGCTCTCCTCTCTGGATTGATGTGTTCGTTTGGCCATTCCGGAGTCACCTAGTGCAG”, the binding signal was 8940 fluorescence intensity (a.u.).

On to “GCACCGGCGCCACCGCCCGCGCCCGCACCACCGCCCACGCCGGAGTCACCTAGTGCAG”, for which the binding signal is 8870 fluorescence intensity (a.u.).

Consider “TCACTTTTCATGTACAAAACATGTTGATATTGTGGTTGGTCGGAGTCACCTAGTGCAG”, for which the binding signal is 8200 fluorescence intensity (a.u.).

Regarding “GCCTCTGCCCATCGCATCGATCCCCGCCGTCCCTCCACCCCGGAGTCACCTAGTGCAG”, the binding signal was 11000 fluorescence intensity (a.u.).

For “AATATTTTTTTTCTCAATCATTTCTTATCATTATTATTATCGGAGTCACCTAGTGCAG”, the binding signal was 8280 fluorescence intensity (a.u.).

As for “AACGCTATTTATTTTTTAAACATGTTTGATCGTTCGTCTTCGGAGTCACCTAGTGCAG”, the binding signal was 10200 fluorescence intensity (a.u.).

As for “ACCGGCTCTCTAATCCTTAAATTCTGGCTTTGCTGCTAGTCGGAGTCACCTAGTGCAG”, the binding signal is 9240 fluorescence intensity (a.u.).

For “TATATTGCTCTTAATTTATTTGTGTTACTTTTTATGTGTTCGGAGTCACCTAGTGCAG”, the binding signal is 8330 fluorescence intensity (a.u.).

Turning to “GGTTGGTGGTGGAGGTGGTCAAGGCGGTGGTTTTGGAGCCCGGAGTCACCTAGTGCAG”, the binding signal is 16400 fluorescence intensity (a.u.).

Regarding “TGTGTTGGTGATGTCGATGTGTGGGTGGTGGTTTTTTTTTCGGAGTCACCTAGTGCAG”, the binding signal is 13800 fluorescence intensity (a.u.).

Take “TCTGCTTTTATTCATCGGTTTCATTAATTGTTTCTGTTACCGGAGTCACCTAGTGCAG”: the binding signal was 17200 fluorescence intensity (a.u.).

Consider “GTTTGTCCCTTTTGACATATGAACTCTTCTCCATGATTTCCGGAGTCACCTAGTGCAG”, for which the binding signal was 8060 fluorescence intensity (a.u.).

Turning to “GACACTGTTGACTTTTTAGCACATATTTGACCGTTCGTCTCGGAGTCACCTAGTGCAG”, the binding signal was 21300 fluorescence intensity (a.u.).

Take “GAGTTGGGTTGGAGTGGTTTGGATCGCTGCTTCACTAGGGCGGAGTCACCTAGTGCAG”: the binding signal is 27400 fluorescence intensity (a.u.).

Regarding “ATTGATTGATTGGTTGGTTGGTTGGTTGGGTTGATCGATGCGGAGTCACCTAGTGCAG”, the binding signal is 20300 fluorescence intensity (a.u.).

Consider “TCCTTGGGCTTTTTTTCTTGTTCGGGGTTGAGAGGCAATGCGGAGTCACCTAGTGCAG”, for which the binding signal was 18700 fluorescence intensity (a.u.).

Consider “CGATGGCTGGAGGGGAGGCGGCGGCGCATCGTGGCGGGCGCGGAGTCACCTAGTGCAG”, for which the binding signal was 8030 fluorescence intensity (a.u.).

As to “CCATCCACGCGACGCGGCACAACCTCCCGCGCCCAACACACGGAGTCACCTAGTGCAG”, the binding signal is 8760 fluorescence intensity (a.u.).

Turning to “GGATGGGTTATATCTAGTATTGTGGTTGGGACTGCCTATACGGAGTCACCTAGTGCAG”, the binding signal is 11100 fluorescence intensity (a.u.).

Take “TGTTTTTGCTTCTCTTCCTTTTGCTGGAGCTTATTGGTTTCGGAGTCACCTAGTGCAG”: the binding signal is 10100 fluorescence intensity (a.u.).

As for “GCATCCGTGTCCTTTGCCGAAGCCGAAGGCCCGCTCTCTCCGGAGTCACCTAGTGCAG”, the binding signal was 8900 fluorescence intensity (a.u.).

As to “TGGGGTTTTCTTTTTTGGGTTGGGTTGATCTTTTGGGTGGCGGAGTCACCTAGTGCAG”, the binding signal was 36600 fluorescence intensity (a.u.).

For the sequence “GGGGTGGCGGCGGCGGCTGCGCGCGGGCGGTGGCGCGGGGCGGAGTCACCTAGTGCAG”, the binding signal is 12000 fluorescence intensity (a.u.).

Turning to “TGGATTTGGCGGCGGCGGCGGCTTCGAGGGGAGGGGCTCTCGGAGTCACCTAGTGCAG”, the binding signal was 15300 fluorescence intensity (a.u.).

With “GATCTCTTGCAGCTGCGCATCTGTGCATGCATCCACACTACGGAGTCACCTAGTGCAG”, the binding signal was 9260 fluorescence intensity (a.u.).

With “TCATCATGTGACCGACCACCGCATCCTCAGTTGACCCAGTCGGAGTCACCTAGTGCAG”, the binding signal is 8640 fluorescence intensity (a.u.).

Turning to “TATGCCTATCTGAATTGGTTACTGTTCGTTTTTCCACTTACGGAGTCACCTAGTGCAG”, the binding signal is 10800 fluorescence intensity (a.u.).

Consider “ACTGTGGTTTCTAGTGGGTTTTATTATTTTATAATTTGTACGGAGTCACCTAGTGCAG”, for which the binding signal was 8480 fluorescence intensity (a.u.).

As to “ATTTTTTTTCTAGTCAAACTTTGTTAAGTTTGACCAAAATCGGAGTCACCTAGTGCAG”, the binding signal is 9790 fluorescence intensity (a.u.).

The values are drawn from paper PMC7819943, “Rice protein-binding microarrays: a tool to detect cis-acting elements near promoter regions in rice”.
